# Experimental data published in ChEMBL document CHEMBL1157539, “Thousands of chemical starting points for antimalarial lead identification” (Nature, 2010).
# Legend:
# Format in all cases: functional
# Plasmodium falciparum [1] = experiment: GSK_TCMDC: Inhibition of Plasmodium falciparum 3D7 in whole red blood cells, using parasite LDH activity as an index of growth. Test compounds present at 2uM
# Plasmodium falciparum [2] = experiment: GSK_TCMDC: Inhibition of Plasmodium falciparum Dd2 in whole red blood cells, using parasite LDH activity as an index of growth. Test compounds present at 2uM
# HepG2 = experiment: GSK_TCMDC: Percent inhibition of human HepG2 cell line. Test compounds present at 10uM.
SMILES,Inhibition (Plasmodium falciparum [1]) [%],Inhibition (Plasmodium falciparum [2]) [%],Inhibition (HepG2) [%]
COc1ccc2nccc([C@@H](O)CN3CCC(NC/C=C/c4cccnc4)CC3)c2c1.CS(=O)(=O)O,100,19,0
CC(C)Cc1cnc2nc(N)nc(N)c2c1.Cl,98,0,66
O=C(C=Cc1ccc(Cl)c(Cl)c1)NCCCCCN1CCC(CCCNC(=O)/C=C/c2ccccc2)CC1,96,33,50
OC(CNCCc1ccccc1)Cn1c2ccc(Cl)cc2c2cc(Cl)ccc21 (configuration not stated),98,96,53
